Among all 69,000 compounds or so, about 8,600 (12%) showed an effect of 50% or more. The sample as a whole holds a higher share of strong results than the screen did.

For the assay, the system named is Plasmodium berghei. The assay is described as follows: Screen against P. berghei liver stage (PbLuc), transformed with Luciferase, at 10uM. The assay is classed as functional, HepG2. The following applies: tested at 10 uM.
On to `O=C(NCc1ccco1)[C@@H]1COC[C@H]2CN(c3ncc(F)cn3)C[C@H]21`, for which the INHIBITION stood at 3.88%.

As to `O=C(CCC(F)(F)F)NCC1CCCS1` (stereo not drawn), the INHIBITION was 31.5%.

On to `COc1ccc(CN(Cc2ccco2)Cc2[nH]cnc2C)c(OC)c1`, for which the INHIBITION is 20.6%.

In the case of `COc1ccccc1CCN(C)C(C)c1nc(-c2cccnc2)no1` (stereo not drawn), the INHIBITION is 68.1%.

For `O=C(CN1CCCC1Cn1cncn1)NCC1(c2ccccc2)CC1` (stereo not drawn), the INHIBITION is listed as 89.1%.

Regarding `Cn1ccnc1NC[C@@H]1CCC[C@@H]2CN(CC3CC3)C[C@@H]21`, the INHIBITION is 76.3%.

Consider `CCC(C)(N)c1nc(=O)c(C(C)C)c(C)[nH]1` (stereo not drawn), for which the INHIBITION is listed as 24.8%.

For `COc1cc(C)ccc1OCCC(=O)N1CCCC1Cn1cccn1` (stereo not drawn), the INHIBITION is 52.7%.

On to `CC(=O)Nc1ncc(S(=O)(=O)Nc2cccc(F)c2)s1`, for which the INHIBITION came out at -13%.

`O=C(NCCC1COc2ccccc2O1)c1ccc(N2CC(O)C2)nc1` (stereo not drawn): the INHIBITION is given as 59.5%.

With `CCc1nc(C)sc1CN1CC[C@@](O)(C2CC2)[C@H](C)C1`, the INHIBITION is 29.7%.

As to `O=C(c1cccs1)N1CCCC2(COCCN(c3cccnc3)C2)C1` (stereo not drawn), the INHIBITION stood at 67.2%.

`CCn1nc(CC(C)C)cc1C(=O)N1CC[C@@H](O)C1`: the INHIBITION came out at 26.8%.

As to `CC(C)c1nc(C2CCCN2CCS(=O)(=O)c2ccccc2)no1` (stereo not drawn), the INHIBITION is reported as -12.6%.

For `Cn1c(C(N)=O)cc2c1CN(C(=O)C1CCCN(C3CCCC3)C1)CC2` (stereo not drawn), the INHIBITION is given as 15.5%.

With `CO[C@@H]1CN(S(=O)(=O)c2cn(C)cn2)[C@@H]2CCCO[C@@H]21`, the INHIBITION is -66.7%.

Consider `CN1CCN(C(=O)C2CCCc3[nH]ncc32)CC1` (stereo not drawn), for which the INHIBITION stood at -3.12%.

Turning to `CC(c1ccncn1)N(C)Cc1cc(O)c2cc(F)ccc2n1` (stereo not drawn), the INHIBITION was 28.3%.

On to `CCN(CC)S(=O)(=O)N1CCC(c2c(C(N)=O)sc3ccccc23)C1` (stereo not drawn), for which the INHIBITION came to 27.6%.

Regarding `Cc1oncc1C(=O)N1CC[C@H]2[C@@H]1CCC(=O)N2CC1CC1`, the INHIBITION is given as 55.4%.

As for `CNc1[nH]nc(N)c1NC(=O)c1ccccc1`, the INHIBITION came to 17.6%.

As to `CCC(=O)N1CCC(c2nc(N3CCOCC3)ncc2S(C)(=O)=O)CC1`, the INHIBITION came out at 36%.

Regarding `CCn1nc2c(cc1=O)CN(CCOc1ccccc1C#N)CC2`, the INHIBITION was 2.4%.

`Cc1nn(C)c2cnn(CC(=O)NCc3ccc(F)cc3)c12`: the INHIBITION is on record as 44.9%.

Take `c1ccc(CCN2CCN(C3CCOC4(CCOCC4)C3)CC2)cc1` (stereo not drawn): the INHIBITION is 36.8%.

For the molecule `c1cncc(O[C@H]2COCCN(CC3CC3)C2)c1`, the INHIBITION was 12.4%.

On to `CN(Cc1nc2ccccc2s1)C1CCCN(c2cccnn2)C1` (stereo not drawn), for which the INHIBITION came to 24.7%.

Take `CCc1ncc2c(n1)CN(c1cc(N3CCN(C)CC3)nc(N)n1)C2`: the INHIBITION was 19.7%.

Turning to `Cn1c(CN2CCOCC2)cc(=O)c(O)c1CN1CCCC1`, the INHIBITION is 6.12%.

With `CC(NCc1ccc(C(N)=O)cc1)c1ccc(Cl)c(Cl)c1` (stereo not drawn), the INHIBITION turned out to be -29.2%.

On to `Cc1c(NCc2cccnc2)cccc1C(=O)N1CCC(N(C)C)C1` (stereo not drawn), for which the INHIBITION is reported as 24.4%.

For `CN(CCOc1cccc(S(C)(=O)=O)c1)CC(F)F`, the INHIBITION was 31.1%.

For the molecule `COCCCC(=O)N(CCC(=O)O)Cc1ccc(F)c(F)c1`, the INHIBITION is given as 23.1%.

On to `N#CC1(NC(=O)c2cc(Cl)c3c(c2)OCCCO3)CCC1`, for which the INHIBITION is recorded as -14.2%.

On to `O=c1ccc2c(n1CC1CC1)CCC(NCc1cccs1)C2` (stereo not drawn), for which the INHIBITION came out at 92.8%.

`CCOc1ncccc1CNS(=O)(=O)N1CCOCC1`: the INHIBITION is -8.28%.

For the molecule `c1ccc2oc(N3CCCCC3Cn3cncn3)nc2c1` (stereo not drawn), the INHIBITION is 55.5%.

`O=C([C@H]1CN(Cc2ccc(F)cc2)C[C@H]2OCC[C@@H]12)N1CCCO1`: the INHIBITION was 24.9%.

Take `OC(CNc1ccc(Cl)cn1)CN1CCOCC1` (stereo not drawn): the INHIBITION is listed as -58.5%.

On to `CCC(C(=O)NC1CCCCC1)n1cccc(OC)c1=O` (stereo not drawn), for which the INHIBITION is reported as -1.83%.

For the molecule `Cc1cc(C(=O)NC(C)c2nnn[nH]2)c2cccc(C)c2n1` (stereo not drawn), the INHIBITION turned out to be 60%.

Consider `C[S+]([O-])CCNC(=O)N1CCSC(C)(C)C1` (stereo not drawn), for which the INHIBITION is reported as 25.4%.

For the molecule `c1ccc(CCN2CCC(OCC3CCCCO3)CC2)nc1` (stereo not drawn), the INHIBITION is listed as 7.24%.

Consider `Cc1noc(COCC(=O)Nc2ccc(Br)c(C)n2)n1`, for which the INHIBITION worked out at 10.7%.

Turning to `CN1[C@@H](C(=O)NCC2CC2)C[C@H]2CN(Cc3ccsc3)C[C@H]21`, the INHIBITION is given as -14.7%.

Turning to `O=C(NCCCn1cncn1)N1CCC(N2CCCCC2)CC1`, the INHIBITION was found to be -17.167%.

With `CCn1ncc2c1C(COCC1CC1)N(C(=O)c1ccncn1)CC2` (stereo not drawn), the INHIBITION stood at 9.34%.

Regarding `CC(C)NC(=O)C1(Cc2ccccc2-c2cccs2)CCNC1` (stereo not drawn), the INHIBITION was determined as 41.2%.

Take `CCC(=O)NCC(=O)NCC1(O)CCC(C(C)(C)C)CC1` (stereo not drawn): the INHIBITION is 38.3%.

With `COc1ccc(C(=O)C2CCCN(Cc3cccc(F)c3)C2)c(OC)c1` (stereo not drawn), the INHIBITION came to 76.9%.

On to `CC(NC(=O)NCCCn1cncn1)c1ccc(C(F)(F)F)cc1` (stereo not drawn), for which the INHIBITION is -16.88%.

`O=C(c1cc(C2CCCCN2C(=O)C2CCC2)n[nH]1)N1CCOCC1` (stereo not drawn): the INHIBITION was -22.6%.

As for `Cn1cnc2c1CCN(Cc1nc(COc3ccc(F)cc3)no1)C2`, the INHIBITION amounted to 53.8%.

On to `CNc1nc(C(=O)N2CCCC(CO)(CCCOC)C2)cs1` (stereo not drawn), for which the INHIBITION was 58.6%.

As for `c1cnc(CC2CCN(c3cnccn3)CC2)cn1`, the INHIBITION stood at 33.2%.

With `CC(C)c1nc(CN(C)Cc2cnc(N3CCOCC3)nc2)no1`, the INHIBITION is 74.7%.

In the case of `C[C@H](NS(C)(=O)=O)C(=O)NCc1cc(-c2ccco2)n[nH]1`, the INHIBITION was 2.6%.

`CCN1C(=O)CCC12CCCN(Cc1ccc(F)cc1)CC2` (stereo not drawn): the INHIBITION is on record as -24.5%.

Consider `O=C(NCc1nncn1C1CCCCC1)C1CNCCO1` (stereo not drawn), for which the INHIBITION was 33.4%.

Take `COc1ccc(CCC(=O)N2CCCCC2Cn2cccn2)cc1F` (stereo not drawn): the INHIBITION is listed as -31.8%.

On to `COCC(=O)N1CCC2(COCc3cnc(NCc4ccco4)nc32)C1` (stereo not drawn), for which the INHIBITION is recorded as 24.3%.

Consider `CCN(CC)C(=O)CN1CCc2nc(C3CCNCC3)nc(NC)c2C1`, for which the INHIBITION was 23.9%.

Turning to `CNC(=O)C(C)(C)N1CCC[C@H]1C(=O)NCCN1CCCC1`, the INHIBITION is reported as -84.9%.

With `O=C1CCC2(CCC(NC3CCOC3)CC2)N1Cc1ccncc1` (stereo not drawn), the INHIBITION is reported as 3.81%.

For the molecule `Cc1cnc(N2CCO[C@@H]3CC(COCc4cccnc4)C[C@H]32)nc1` (stereo partly drawn), the INHIBITION was 45.4%.

Consider `CC(NCc1cccc(NC(=O)C2CCCCC2)c1)c1cnn(C)c1` (stereo not drawn), for which the INHIBITION is 45.4%.

Consider `Cc1cc(CN(C)CCC(O)c2ccccc2)no1` (stereo not drawn), for which the INHIBITION is 30.3%.

Consider `O=C(c1ccnnc1)N1CCO[C@H]2[C@H](Oc3cccnc3)CC[C@@H]21`, for which the INHIBITION is given as 13.7%.

Source of the values: ChEMBL document CHEMBL4513216, “Probing the Open Global Health Chemical Diversity Library for Multistage-Active Starting Points for Next-Generation Antimalarials” (ACS Infect Dis, 2020).
